A number with no mark means an inactive call.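 How the source made its calls: active = MAPPIT score above the 99th percentile of random reference set scores in the same batch; inactive = at or below it.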

What all share (assay): MAPPIT interaction score (arbitrary units); higher = stronger binary interaction signal, active = hit call of the paper
One assay addresses CG15449. Particulars: MAPPIT configuration: N-N; pair source set: Finley_Y2H.
Another assay concerns the target CG5946. Particulars: MAPPIT configuration: N-N; pair source set: Finley_Y2H.
Another assay concerns the target PHDP. Particulars: MAPPIT configuration: N-N; pair source set: Finley_Y2H.
The next assay concerns the target Prim2. Particulars: MAPPIT configuration: N-N; pair source set: Finley_Y2H.
A further assay addresses CG15443. Particulars: MAPPIT configuration: N-N; pair source set: Curagen_low_conf.
The target in the next assay is Gs1. Particulars: MAPPIT configuration: N-N; pair source set: DPIM.
The next assay addresses Mpp6. Particulars: MAPPIT configuration: N-N; pair source set: DPIM.
A further assay concerns the target CG14764. Particulars: MAPPIT configuration: N-N; pair source set: Curagen_low_conf.
In another assay the target is CG6933. Particulars: MAPPIT configuration: N-N; pair source set: Lit-BS-16.
For the next assay, the target named is CG15347. Particulars: MAPPIT configuration: N-C; pair source set: screen_3.
Another assay addresses CG14818. Particulars: MAPPIT configuration: N-N; pair source set: screen_2.
The target in a further assay is Tm1. Particulars: MAPPIT configuration: N-N; pair source set: screen_1.
The next assay has as its target dgrn. Particulars: MAPPIT configuration: N-N; pair source set: screen_1.
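Further: HEK293T cells with Epo stimulation, STAT-responsive firefly luciferase reporter, fold induction versus unstimulated cells divided by the larger fold induction of two negative controls lacking either bait or prey.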

B1: RhoGAP68F (protein)
chain: MDAHSRFAPRLPGPAINPIVDNSDEPQPSLSDLHDFEPKLEFDDTELLAPSPLEKDVMVGDFVLAEDPELEPEEDVNPLEDDFEDQLREQSENFQTPRNKCDFLGTDKQGRHIFGIYASRFPEKSQLEGFVREIIKEIEPFVENDYILVYFHQGLKEDNKPSAQFLWNSYKELDRNFRKNLKTLYVVHPTWFIRVIWNFFSPFISDKFRKKLVYISSLDELRQALGLNKLKLPDNICDLDDKLNPSRKPSTPPPSSNINASRQQQHKMATTHQFGVPLKFIVMNSPCLNSIPPIVRKCVDSLSITGVIDTEGIFRRSGNHSEIMALKERVNRGEDVDLKSVNVHVIAGLLKSFLRDLAEPLLTFELYEDVTGFLDWPKEERSRNVTQLIREKLPEENYELFKYIVEFLVRVMDCEDLNKMTSSNLAIVFGPNFLWSRSTSTSLEEIAPINAFVDFVLQNHKDIYLIDVNQRTVSVD
Regarding B1, the MAPPIT interaction score is 0.0825 in the assay with CG15449, 0.206 with CG5946, 0.248 with PHDP and 3.38 (active) in the assay with Prim2.

B2: eEF5 (protein)
chain: MAELDDQFETTDSGASTTYPMQCSALRKNGFVMLKSRPCKIVEMSTSKTGKHGHAKVHMVGIDIFSNKKYEDICPSTHNMDVPNVKREDLQLIAISDDSFLTLMTESGDLREDLKVPEGELGEQLRLDFDSGKDLLCTVLKACGEECVIAIKTNTALDK
Consider B2, for which the results for the MAPPIT interaction score with CG15443, with Gs1 and with Mpp6 were 0.896, 0.522 and -0.193, respectively.

B3: cad (protein)
chain: MVSHYYNTLPYTQKHSAANLAYASAAGQPWNWTPNYHHTPPNHQFLGDVDSSHAAHHAAAAHQMYYNSHHMFHSAAAASAGEWHSPASSTADNFVQNVPTSAHQLMQQHHHHHAHASSSSASSGSSSSGGAPGAPQLNETNSSIGVGGAGGGGGVGGATDGGPGSAPPNHQQHIAEGLPSPPITVSGSEISSPGAPTSASSPHHHLAHHLSAVANNNNNNNNNNNSPSTHNNNNNNNSVSNNNRTSPSKPPYFDWMKKPAYPAQPQPGKTRTKDKYRVVYTDFQRLELEKEYCTSRYITIRRKSELAQTLSLSERQVKIWFQNRRAKERKQNKKGSDPNVMGVGVQHADYSQLLDAKAKLEPGLHLSHSLAHSMNPMAAMNIPAMRLHPHLAAHSHSLAAVAAHSHQLQQQHSAQMSAAAAVGTLSM
B3: the MAPPIT interaction score was -0.0445 in the assay with CG14764 and -0.219 with CG6933.

B4: Nep3 (protein)
chain: MTRYKQTEFTEDDSSSIGGIQLNEATGHTGMQIRYHTARATWNWRSRNKTEKWLLITTFVMAITIFTLLIVLFTDGGSSDATKHVLHVQPHQKDCPSGNELPCLNKHCIFASSEILKSIDVTVDPCDDFYGYSCNQWIKNNPIPEGKSTWGTFGKLEQMNQLIIRNVLEKPAKSFKSDAERKAKVYYESCLDADEHMEKLGAKPMNDLLLQIGGWNVTKSGYNVANWTMGHTLKILHNKYNFNCLFGWAIGEDDKNSSRHVIQIDQGGLTLPTADYYNNKTDNHRKVLNEYIEYMTKVCVLLGANESDARAQMIGVINFEKKLANITIPLEDRRNEEAMYHPMQLRQLSKLAPFLNWTDHFDNAMQMVGRRVTDDEVVVVYAPDFLKNLSDIILKMEQTEEGKITLNNYLVWQAVRTLTSCLSKPFRDAYKGVRKALMGSDGGEEIWRYCVSDTNNVVGFAVGAIFVRQAFHGESKPAAEQMIAEIREAFKMNLQNLTWVDKQTREKAIEKANQISDMIGFPDYILDPVELDKKYAELNITPNAYFENNIQVAIYNLKSNLKRLDQPVNKTNWGMTPQTVNAYYTPTKNQIVFPAGILQTPFFDINNPKSLNFGAMGVVMGHELTHAFDDQGREYDKFGNINRWWDSKSIERFNEKSECIARQYSGYKMNGRTLNGKQTLGENIADNGGLKAAYHAYQRTKSDRDVDILKLPGLNLTHSQLFFVSFAQVWCSSTTDETNLLQMEKDPHSPSQFRVIGTLSNMKEFAEVFQCKPGKRMNPTEKCEVW
As for B4, in the assay with CG15347, the MAPPIT interaction score is -1.12.

B5: CG10681 (protein)
chain: MSHLGLADVHQSEDATPDLESFTGFGNSAAEAFIQSLAGMVNQGDVETMIRAQKQMLQRFEKTNEMLLNCNALSQSRLKSASEDFKRHVKCLSEMKKDLDYIFRKIRIIKQKLQSQFPAIYAEVQPQRSSLAEEAEDDTEAQAKKTAETPAPAAAKPVLSTKKSAATIEYVQMEEAVDNGTVEIENELIKRVCSVETANPNDSSDCTSEDTG
Turning to B5, the MAPPIT interaction score with CG14818 is 5 (active); with Tm1, 2.36; with dgrn, 0.165.

Values taken from the supplement of paper PMC10105736.
